Screening data deposited in PubChem by National Center for Advancing Translational Sciences (NCATS).
Compounds with a hit are over-represented: about 2.9% of the library has one in this group of screens.
KDM5B inhibitor = Primary screen for KDM5B Histone Demethylases FDH-coupled qHTS. Lysine-specific demethylase 5B (Homo sapiens), Q9UGL1. AID 1347165, 2019. KDM5B demethylase, FDH-coupled NADH fluorescence (FDH is formaldehyde dehydrogenase). hit rate 2.6% among 220,000. Potency, µM (titrated, usually from 57.7 µM), usual class: inhibitors; also: potency is read from the fitted curve at half-maximal effect; 0% is about no effect; nearly all actives have a fitted effect of over 70% in size
Target sequence (Q9UGL1 whole entry, looked up): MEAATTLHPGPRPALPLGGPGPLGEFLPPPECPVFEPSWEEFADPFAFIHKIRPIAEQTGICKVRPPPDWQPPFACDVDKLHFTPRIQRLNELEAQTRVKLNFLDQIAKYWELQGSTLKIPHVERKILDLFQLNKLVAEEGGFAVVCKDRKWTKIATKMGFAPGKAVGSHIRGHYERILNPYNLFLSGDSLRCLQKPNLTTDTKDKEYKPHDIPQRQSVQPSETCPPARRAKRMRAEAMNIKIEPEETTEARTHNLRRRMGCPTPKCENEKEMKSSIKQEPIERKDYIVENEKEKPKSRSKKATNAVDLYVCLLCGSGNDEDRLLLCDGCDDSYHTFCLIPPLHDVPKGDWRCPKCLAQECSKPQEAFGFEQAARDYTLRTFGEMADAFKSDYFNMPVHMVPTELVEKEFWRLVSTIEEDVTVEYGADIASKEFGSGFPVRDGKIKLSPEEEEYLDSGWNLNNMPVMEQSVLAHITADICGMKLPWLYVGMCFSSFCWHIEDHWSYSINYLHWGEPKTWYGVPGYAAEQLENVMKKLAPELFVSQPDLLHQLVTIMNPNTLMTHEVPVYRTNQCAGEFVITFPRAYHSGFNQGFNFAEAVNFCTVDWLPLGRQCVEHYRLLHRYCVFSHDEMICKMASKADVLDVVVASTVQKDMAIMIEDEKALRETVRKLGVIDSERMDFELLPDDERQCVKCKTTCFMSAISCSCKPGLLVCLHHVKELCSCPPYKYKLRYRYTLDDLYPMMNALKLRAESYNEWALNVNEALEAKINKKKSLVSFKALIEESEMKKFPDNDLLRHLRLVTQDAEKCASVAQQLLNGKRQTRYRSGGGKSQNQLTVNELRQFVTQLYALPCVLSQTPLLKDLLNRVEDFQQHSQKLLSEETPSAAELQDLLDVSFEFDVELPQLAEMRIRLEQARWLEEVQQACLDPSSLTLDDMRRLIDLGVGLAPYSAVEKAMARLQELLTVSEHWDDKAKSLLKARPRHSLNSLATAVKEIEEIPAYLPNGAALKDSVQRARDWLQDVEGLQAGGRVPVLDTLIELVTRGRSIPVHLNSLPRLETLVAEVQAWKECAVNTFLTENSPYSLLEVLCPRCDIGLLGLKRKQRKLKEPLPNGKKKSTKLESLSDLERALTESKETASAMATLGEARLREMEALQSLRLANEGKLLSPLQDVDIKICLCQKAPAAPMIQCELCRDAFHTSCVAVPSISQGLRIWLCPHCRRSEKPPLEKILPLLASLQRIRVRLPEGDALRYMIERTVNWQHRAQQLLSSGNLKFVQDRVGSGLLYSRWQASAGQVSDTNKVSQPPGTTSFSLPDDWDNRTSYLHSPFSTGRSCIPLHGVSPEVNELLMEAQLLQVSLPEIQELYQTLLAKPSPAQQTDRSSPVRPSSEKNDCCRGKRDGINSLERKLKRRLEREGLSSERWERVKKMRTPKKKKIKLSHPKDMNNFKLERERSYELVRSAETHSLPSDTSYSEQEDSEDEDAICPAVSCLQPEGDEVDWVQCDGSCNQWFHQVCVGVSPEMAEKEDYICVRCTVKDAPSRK
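KDM5BΔAP (200 nM final) in 50 mM HEPES pH 7.5, 0.01% Tween-20 was preincubated 10 min at RT with compound over a concentration range. Substrate mix (H3K4me3 12.5 µM, α-KG 25 µM, Fe²⁺, ascorbate, NAD⁺, FDH) was added, and NADH fluorescence change over 30 min gave dose-response curves.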
IP6K1 inhibitor = Primary qHTS assay for small molecule inhibitors of Inositol hexaphosphate kinase 1 (IP6K1). AID 1645851, 2021. hit rate 0.81% among 140,000. activity change, % (series mostly up to about 58 µM). IP6K1 kinase, ADP-Glo luminescence, 2 h; stronger effect = lower value; in the data active = activity change below about -25%; also: % is scaled to controls: 0 for no effect and ±100 for the full control effect
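ADP-Glo luminescence measures ADP made by human IP6K1 during a 2 h RT reaction with ATP/IP6 (mix at 1.3 mM/130 uM); top library doses 57.5 and 19.1 uM final.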
HEK293 viab = GF-AFC viability counterscreen for inhibitors of alpha-synuclein gene (SNCA) expression; HEK-293-SNCA-luc viability, GF-AFC fluorescence, 24 h; Potency, µM (top dose mostly 57.1 µM), inactives show top-dose activity change, negative = cytotoxicity, actives largely listed as cytotoxic; hit rate 0.12% among 150,000;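 also: potency is read from the fitted curve at half-maximal effect; 0% = DMSO-treated cells and -100% = medium-only wells without cells; nearly all actives have a fitted effect of over 30% in size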
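Cytotoxicity counterscreen: after 24 h compound treatment of genome-edited SNCA-luciferase HEK-293 cells, live-cell protease substrate GF-AFC read by fluorescence after 30 min; activity scaled between DMSO (0%) and medium-only (-100%), curves Hill-fitted.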
SNCA expr inh = Primary qHTS assay for inhibitors of alpha-synuclein gene (SNCA) expression; HEK-293 SNCA-luciferase knock-in, luminescence, 24 h; Potency, µM (top dose mostly 57.2 µM), without a hit: at the top dose activity change, negative = inhibition, actives largely listed as inhibitors; hit rate 0.17% among 140,000; AID 1671194, 2021;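 also: potency is read from the fitted curve at half-maximal effect; plate controls were DMSO cells for no effect and cell-free wells for full effect; nearly all actives have a fitted effect of over 45% in size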
Active calls of the source: *; i = inactive; ? = inconclusive; . = not tested or not shown; [ ] = dose if it differs, or a comment. Unless noted, calls follow the shape of the dose curve; as a rule, active = well fitted curve in the direction sought with a large enough effect; inconclusive = small, poorly fitted or top-dose-only effect, or another doubt; inactive = no such curve, though single readings can be large; an effect the other way counts as inactive or inconclusive.

SMILES	KDM5B inhibitor	IP6K1 inhibitor	HEK293 viab	SNCA expr inh
CC1(COc2ccccc2)COc2ccc(C(=O)NCc3cccnc3)cc2N1 (stereo not drawn)	35.5µM*	-1.1	3.8%[87.6 µM]	-6.3%[87.6 µM]
C=CCNC(=O)N[C@H]1CO[C@H]2[C@@H]1OC[C@@H]2Nc1nccc(-c2ccccc2OC)n1	28.2µM*	-3.0	6.3%[87.6 µM]	-3.1%[87.6 µM]
O=C1NCCOCCCN(S(=O)(=O)c2cccc(F)c2)[C@H]2CCC[C@@H]12	i	23.3	5.7%	-22.5%
CC(=O)c1cc2c(cc1NC(=O)CSc1nnc(C3CC3)o1)OCO2	i	.	.	.
O=C(NCc1ccc(Cl)cc1)c1ccc2nnc(-c3cc(C(F)(F)F)cc(C(F)(F)F)c3)n2c1	.	-3.5	?	3.2%
NC(Cc1ccccc1)C(=O)N1CCN(c2ccccn2)CC1 (stereo not drawn)	22.4µM*	-2.0	-26.0%	-22.6%
CN(Cc1ccccn1)c1ccc(-c2nc(Cc3ccc(F)cc3)no2)cn1	?	0.5	-4.1%	33.2%
Cc1ccc(NC(=O)COC(=O)COc2ccc(C3SCCCS3)cc2)c(Cl)c1	i	.	.	.
CC(C)n1nc(C(=O)NCCCN2CCCC2=O)c2ccccc2c1=O	i	.	.	.
O=C(NCCN1CCCCC1)c1ccc(-c2ccc(N3CCSCC3)nc2)cc1	28.2µM*	-1.3	3.4%	59.2%
CC1=C[C@@H](CNCc2ccccc2F)[C@H](C(C)C)C[C@H]1Cc1nc2c(C)cccc2[nH]1	i	0.0	?	?
COc1ccc(-c2cc(C(=O)N3CCOCC3)c3c(C)nn(-c4ccccc4)c3n2)cc1	79.4µM*	2.1	-1.8%	175.7%
CC(=O)N1CCCC2(C1)CN(C)c1ccc(C(=O)NCCc3ccccc3)cc12 (stereo not drawn)	35.5µM*	4.3	-0.4%[87.6 µM]	-10.2%[87.6 µM]
Cn1nc(C(=O)N2CC[C@@](C)(O)[C@@H](O)C2)cc1-c1cccs1	i	12.1	3.0%	11.0%
CNc1ncccc1C(=O)N1CC[C@@H](c2ccc3c(c2)OCO3)[C@H](O)C1	28.2µM*	33.1	-16.1%	?
COCCNC(=O)c1ccc2c(c1)N(C)C(CC(=O)NCc1ccon1)CO2 (stereo not drawn)	28.2µM*	4.2	?	-25.7%
C[C@@]1(O)CCN(C(=O)CCc2ccc(-c3cccs3)o2)C[C@@H]1O	12.6µM*	-0.3	-10.3%	-1.2%
COc1ccc(C(=O)Nc2ncc(-c3cccc(N(C)C)c3)c3c2OCC3)cc1	?	13.4	-10.7%[87.6 µM]	3.1%[87.6 µM]
COc1nc2ccccc2nc1CCC(=O)N[C@H]1COC[C@H]1Cc1cc(C)no1	28.2µM*	-1.7	-3.6%	7.2%
Cc1ccc(-c2noc(-c3ccc(N4CCCCC4)c([N+](=O)[O-])c3)n2)cc1	i	-4.4	-5.8%	-4.2%
CC(C)c1noc(-c2ccn3c(CNC(=O)c4ccccc4)nnc3c2)n1	i	-6.6	4.4%	-13.2%
CC(C)(C)c1nc(C(=O)N2CCCC2)n2ccccc12	112µM*	-5.1	-9.2%[87.6 µM]	?
COc1cc(-c2cc3c(nc2OC)nc(CC2CC2)n3C)ccn1	39.8µM*	4.7	-3.9%[87.6 µM]	120.1%[87.6 µM]
Cn1nc(C2CC2)n(C2CCN(Cc3cn[nH]c3-c3ccccc3)CC2)c1=O	.	6.9	-8.7%	-0.7%
N#Cc1ccc(CSc2ccccc2C(=O)NCCc2ccc3c(c2)OCCO3)cc1	i	.	.	.
SMILES	KDM5B inhibitor	IP6K1 inhibitor	HEK293 viab	SNCA expr inh
COc1ccc(-c2c(-c3ccc(OCCN4CCCCC4)cc3O)n[nH]c2C)cc1OC	i	.	.	.
COCCN1C(=O)c2cccn2CC1CNC(=O)c1[nH]nc2c1COc1ccccc1-2 (stereo not drawn)	28.2µM*	2.7	-3.3%	-18.7%
O=Cc1ccc(-c2ccc(O)cc2)cc1	14.1µM*	-9.7	-9.3%[87.6 µM]	-5.5%[87.6 µM]
O=C(CN1CCCc2nc(-c3ccccc3)ncc2C1=O)NCCCn1cccn1	.	10.6	-0.2%	1.7%
COCCNc1nc2c(S(=O)(=O)c3ccc(C)c(C)c3)nnn2c2ccccc12	79.4µM*	10.1	8.5%	6.3%
O=C(NC1CCCCC1)C1CCCN(CCCc2nc3ccccc3o2)C1 (stereo not drawn)	i	.	.	.
COc1ccc2[nH]c(=O)c(CCC(=O)O)cc2c1	28.2µM*	-7.7	3.7%	46.1%
CCCc1noc(-c2ccn3c(CNC(=O)Cc4ccccc4Cl)nnc3c2)n1	14.1µM*	41.3	-5.1%	8.7%
O=C1Nc2ccc(-c3cccc(C(F)(F)F)c3)cc2C(=O)N2CCN(C(=O)c3cccc(F)c3)C[C@H]12	i	2.2	1.3%	26.7%
Cc1[nH]c2ccccc2c1/C=C(\C#N)C(=O)NC(C)C	i	.	.	.
CN1C[C@H](C(=O)N2CCN(c3ccccn3)CC2)C[C@H]1c1cccc(C(F)(F)F)c1	39.8µM*	13.4	-17.3%[87.6 µM]	-1.5%[87.6 µM]
Cc1noc(C)c1Cc1ccc(C(=O)N2CCC(OCCOc3ccccc3)CC2)o1	.	12.1	-19.9%	52.7%
O=S1(=O)CCN(Cc2cn(C[C@H]3C[C@@H](NCc4cccnc4)[C@H](O)[C@@H]3O)nn2)CC1	?	10.3	-6.3%	-21.5%
CO[C@H]1C(=O)N(C(C)C)[C@H]1C1CCN(Cc2ccc(C)s2)CC1	?	15.4	4.4%	-5.9%
COc1ccc(OCC2(C)COc3ccc(C(=O)NCCN4CCOCC4)cc3N2)cc1 (stereo not drawn)	35.5µM*	-2.8	2.2%[87.6 µM]	-8.5%[87.6 µM]
O=S(=O)(NC[C@H]1O[C@@H](CO)[C@@H](O)[C@H]1N1CCN(c2ccccn2)CC1)c1ccc(Cl)cc1	28.2µM*	-2.1	4.1%	33.8%
Cn1ccc2ccc(C(=O)N3CCN(CCOc4ccccc4)CC3)cc21	28.2µM*	-4.2	10.4%	10.6%
COCc1cn(C[C@H]2C[C@@H](NCc3cccnc3)[C@H](O)[C@@H]2O)nn1	35.5µM*	5.1	-2.9%[87.6 µM]	?
CCN(C(=O)CCC(=O)NCCc1noc(-c2cccnc2)n1)c1ccccc1	i	23.4	12.5%[12.5 µM]	-2.9%
O=C1Nc2ccccc2CN(Cc2ccc(C(F)(F)F)cc2)C12CCNCC2	50.1µM*	-13.3	-29.8%	1.4%
COc1ccc2[nH]c3c(c2c1)CCN(C)C31CCN(C(=O)c2ccsc2)CC1	?	3.9	0.7%[12.5 µM]	?
O=C(N[C@H]1CO[C@H]2[C@@H]1OC[C@@H]2Nc1nccc(-c2cccs2)n1)C1CCCCC1	35.5µM*	-3.7	-26.0%[87.6 µM]	?
CCc1ccc(NC(=O)CSc2nnc(-c3cccs3)n2-n2cccc2)cc1	i	.	.	.
CCOCC(=O)N1CCC(Nc2nccnc2OC)CC1	28.2µM*	-12.0	2.0%	-3.0%
Cc1nn(-c2ccccc2)c2c1C(C(C)C)N(C1CCN([S+](=O)([O-])c3ccccc3)C1)C2=O (stereo not drawn)	.	3.4	.	.
COc1ccc(CCNC(=O)c2cc3n(n2)CC(c2ccc4c(c2)OCO4)OC3)cc1OC (stereo not drawn)	28.2µM*	-8.1	?	-5.5%
O=C(NCc1nc(-c2cccc(F)c2)c(-c2ccccn2)[nH]1)N1CCCC1	22.4µM*	10.6	-1.5%	3.2%
CCCc1noc(-c2ccn3c(CNC(=O)c4ccc(CC)cc4)nnc3c2)n1	25.1µM*	39.7	9.1%	42.4%
